Results as given in the supplement of paper PMC13380429.

tested on: Vero E6 infected with SARS-CoV-2; experiment: morphology score (similarity to uninfected cells); higher = more like uninfected cells; details: 24 h

Point of comparison: `Cn1c(=O)cc(N2CCC[C@@H](N)C2)n(Cc2cc(F)ccc2C#N)c1=O` [trelagliptin] (10 µM), morphology score 0.194. Against it:
- C[C@@H](NCCCc1cccc(C(F)(F)F)c1)c1cccc2ccccc12 [cinacalcet] (10 µM) — higher, 0.845
- C#C[C@]1(O)CC[C@H]2[C@@H]3CCC4=CC(=O)CC[C@@H]4[C@H]3CC[C@@]21C [Norethindrone (Norethisterone)] (10 µM) — lower, -0.0201
- CCCCS(=O)(=O)N[C@@H](Cc1ccc(OCCCCC2CCNCC2)cc1)C(=O)O [tirofiban] (10 µM) — lower, 0.0487
- Nc1ncnc2c1ncn2[C@@H]1O[C@H](CO)[C@@H](O)[C@H]1O [adenosine] (10 µM) — lower, 0.0109
- [N-]=[N+]=N[C@]1(CO)O[C@@H](n2ccc(N)nc2=O)[C@H](O)[C@@H]1O (10 µM) — lower, 0.0194
- COc1ccccc1N1CCN(CCCCN2C(=O)c3ccccc3C2=O)CC1 (10 µM) — lower, 0.185
- Cc1cnc(C(=O)N[C@H]2CCCCC/C=C\[C@@H]3C[C@@]3(C(=O)NS(=O)(=O)C3CC3)NC(=O)[C@@H]3C[C@@H](Oc4nc5ccccc5c5ccccc45)CN3C2=O)cn1 [paritaprevir] (10 µM) — higher, 0.303
- Cc1cc2c(C(N)=O)cccc2n1-c1nc2c(c(NCc3ccccc3)n1)COCC2 (10 µM) — lower, -0.0618
- CC(=O)S[C@@H]1CC2=CC(=O)CC[C@]2(C)[C@H]2CC[C@@]3(C)[C@@H](CC[C@@]34CCC(=O)O4)[C@H]12 [spironolactone] (10 µM) — higher, 0.291
